ChEMBL document CHEMBL1201862, “PubChem BioAssay data set” (2004)
The whole screen tested about 400,000 compounds, of which about 2,100 (0.53%) were called active. Inconclusive results (about 14%) are left out. The rule behind the calls is not given here. For the sample, actives were picked, then their nearest neighbours and some compounds at random.

The compounds below were run against Ataxin-2 (Homo sapiens) (UniProt Q99700) (assay: qHTS for Inhibitors of ATXN expression.).
Assay type: functional

Sequence of Ataxin-2 (Homo sapiens) (Q99700 whole entry): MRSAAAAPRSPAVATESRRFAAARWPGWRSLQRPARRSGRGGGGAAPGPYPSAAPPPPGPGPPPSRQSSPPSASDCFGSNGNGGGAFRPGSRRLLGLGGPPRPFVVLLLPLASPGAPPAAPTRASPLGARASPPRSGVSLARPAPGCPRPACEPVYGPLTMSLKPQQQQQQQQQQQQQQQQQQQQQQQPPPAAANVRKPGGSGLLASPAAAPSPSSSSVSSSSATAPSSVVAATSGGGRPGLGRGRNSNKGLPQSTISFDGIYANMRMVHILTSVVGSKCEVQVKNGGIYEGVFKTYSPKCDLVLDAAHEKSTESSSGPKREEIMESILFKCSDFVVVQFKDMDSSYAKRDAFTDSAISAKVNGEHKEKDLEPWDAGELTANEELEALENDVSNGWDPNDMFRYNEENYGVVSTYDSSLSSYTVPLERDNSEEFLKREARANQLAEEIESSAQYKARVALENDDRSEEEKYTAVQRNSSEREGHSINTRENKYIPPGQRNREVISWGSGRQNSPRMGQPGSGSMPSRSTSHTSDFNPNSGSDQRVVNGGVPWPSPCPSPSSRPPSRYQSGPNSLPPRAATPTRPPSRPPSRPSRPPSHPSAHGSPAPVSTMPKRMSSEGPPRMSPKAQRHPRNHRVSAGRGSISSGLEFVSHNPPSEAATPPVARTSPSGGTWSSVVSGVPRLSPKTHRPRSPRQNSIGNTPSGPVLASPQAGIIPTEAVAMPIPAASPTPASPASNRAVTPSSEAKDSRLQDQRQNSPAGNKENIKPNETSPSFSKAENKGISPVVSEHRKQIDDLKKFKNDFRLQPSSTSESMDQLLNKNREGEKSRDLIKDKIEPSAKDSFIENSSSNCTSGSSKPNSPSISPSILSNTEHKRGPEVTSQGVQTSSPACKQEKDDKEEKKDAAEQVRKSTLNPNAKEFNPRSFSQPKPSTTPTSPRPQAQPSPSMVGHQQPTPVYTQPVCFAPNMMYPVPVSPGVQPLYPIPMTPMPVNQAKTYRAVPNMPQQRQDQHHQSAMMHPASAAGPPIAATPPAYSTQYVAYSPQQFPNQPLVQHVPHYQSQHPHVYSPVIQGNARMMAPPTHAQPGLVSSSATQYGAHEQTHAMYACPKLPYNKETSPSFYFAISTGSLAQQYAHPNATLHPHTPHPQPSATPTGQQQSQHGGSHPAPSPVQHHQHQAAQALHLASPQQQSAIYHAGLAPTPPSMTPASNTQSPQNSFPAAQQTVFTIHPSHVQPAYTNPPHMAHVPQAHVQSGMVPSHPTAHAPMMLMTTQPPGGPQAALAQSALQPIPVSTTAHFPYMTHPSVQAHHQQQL

Row | SMILES | Potency
1 | Cn1c(N)c(C(=O)COC(=O)CCOc2ccc(C(C)(C)C)cc2)c(=O)n(C)c1=O | inactive
2 | COc1ccc(N2C(=O)CC(Sc3nc[nH]n3)C2=O)c(OC)c1 (configuration not stated) | 28.2 µM (active)
3 | CCOC(=O)c1c(C)oc2c1c(/C=N/CCO)c(O)c1ccccc12 | inactive
4 | Cc1ccc(C)n1NC(=O)c1ccc([N+](=O)[O-])cc1 | inactive
5 | COc1ccccc1NC(=O)N1CCN(c2ccc3nnc(-c4ccc(F)cc4)n3n2)CC1 | 25.1 µM (active)
6 | CCc1ccc(C(=O)c2cc3ccc(O)cc3oc2=O)cc1 | inactive
7 | Cn1cnc([N+](=O)[O-])c1S(=O)(=O)Oc1ccccc1 | 28.2 µM (active)
8 | Cc1ccc(Cn2c(=O)c3c(ncn3C)n(C)c2=O)cc1 | inactive
9 | O=C(O)c1cc2c(cc1NC(=O)C1CCCC1)OCCO2 | inactive
10 | CC(=O)Nc1ccc(S(=O)(=O)Nc2nc(C)cc(-n3nc(C)cc3C)n2)cc1 | inactive
11 | CCOC(=O)c1c(-c2ccccc2)oc2ccc(OCC(O)CNCCN(C)C)cc12 (configuration not stated) | inactive
12 | O=C(CSc1ccc2ccccc2c1)NCCc1ccc(O)c(O)c1 | inactive
13 | CCCOc1c(Br)cc(C2C3=C(CCCC3=O)N(C)C3=C2C(=O)CCC3)cc1OC | inactive
14 | c1ccc(CNc2ncnc3sc4c(c23)CCCC4)nc1 | inactive
15 | CCCNC(=O)C[S+]([O-])Cc1nc(-c2ccccc2C)oc1C (configuration not stated) | inactive
16 | NC(=O)c1c(NC(=O)C2COc3ccccc3O2)sc2c1CCN(Cc1ccccc1)C2 (configuration not stated) | inactive
17 | Cc1cccn2c(=O)c3cc(C(=O)NCCCN4CCCC4=O)n(C)c3nc12 | inactive
18 | C=Cn1cc[n+](CC(=O)c2ccc(Br)cc2)c1 | inactive
19 | CCN(CC)S(=O)(=O)c1ccc2c(c1)N(CC(=O)NCCCN1CCN(c3cc(Cl)ccc3C)CC1)C(=O)CO2 | 31.6 µM (active)
20 | COc1ccc(OCCC(=O)NCCN2CCOCC2)cc1 | inactive
21 | COc1ccc(-c2ccc3c(N)c(C(=O)NC(C)C)sc3n2)cc1OC | inactive
22 | CCN(CC)CCNc1ccc(C)c2sc3ccc(O)cc3c(=O)c12 | 33.6 µM (active)

Row | SMILES | Potency
23 | CN(C)c1ccccc1-c1cc(NC=O)c2ncc(-c3cccc(C(F)(F)F)c3)n2c1 | inactive
24 | Cn1nc(C(=O)Nc2cccc(S(=O)(=O)N3CCCC3)c2)c2ccccc2c1=O | inactive
25 | O=c1c2ccccc2nc2ccccn12 | inactive
26 | CCOC(=O)c1cc2c(=O)n3ccccc3nc2n(Cc2ccco2)/c1=N\C(=O)c1ccccc1Br | inactive
27 | Cn1c(/C(C#N)=C(\O)c2ccc(Br)s2)nc2ccccc21 | inactive
28 | COCCCNC(=O)c1ccc2c3c(onc13)-c1ccccc1C2=O | 29.9 µM (active)
29 | CCN1/C(=C/C=C/c2oc3ccc(-c4ccccc4)cc3[n+]2CC)Oc2ccc(-c3ccccc3)cc21 | 29.9 µM (active)
30 | O=C(CN1CCN(c2ccccc2)CC1)Nc1scc2c1c(=O)oc1ccccc12 | inactive
31 | Cc1ccc2cc(C#N)c(NCCN=C(S)NCCCN3CCOCC3)nc2c1 | inactive
32 | COc1ccc(-c2sc3cc(OC)ccc3c2-c2ccc(OCCN3CCCCC3)cc2)cc1 | 25.1 µM (active)
33 | Fc1cccc(Cc2c(-c3ccco3)nc3ccc(Br)cn23)c1 | 39.8 µM (active)
34 | CN1CCN(/C=N/c2nc3ccccc3nc2N2CCCC2)CC1 | inactive
35 | O=C(Cn1cnc2ccccc21)Nc1cccc([N+](=O)[O-])c1 | inactive
36 | COc1ccccc1NC(=O)c1sc2nc(Cc3ccccc3)cc(C(F)(F)F)c2c1N | inactive
37 | c1cc(SC2CCCCC2)cc(-c2nc3cnccn3c2NC2CCCCC2)c1 | inactive
38 | O=C(NC(=O)c1ccccc1Cl)C(=O)Nc1ccc(Cl)cc1 | inactive
39 | NC(=O)c1cc(-c2ccccc2)nc2ccc(Br)cc12 | inactive
40 | N#Cc1c(N2CCCCC2)nc(N)c2c(N)nc3c(c12)CC(CCl)O3 (configuration not stated) | inactive
41 | Cn1c2ccccc2c(=O)c2c(=O)n(C3CCCCCC3)c(C3CCCCC3)nc21 | inactive
42 | Oc1nc2cc3ccccc3cc2nc1C(F)(F)F | inactive
43 | O=C(NC(c1ccc(F)cc1)c1ccc2ccccc2n1)C1CCN(CCOc2ccc(Cl)cc2Cl)CC1 (configuration not stated) | 22.4 µM (active)
44 | CC(C)N1CCN(Cc2ccc(C#CCCO)cc2)CC1CCO (configuration not stated) | inactive

Row | SMILES | Potency
45 | S=C(Nc1ccc2nc(-c3ccccn3)c(-c3ccccn3)nc2c1)N1CCCCCC1 | inactive
46 | CC1=CC(=O)C=C/C1=C(/c1ccc(O)cc1C)c1ccccc1S(=O)(=O)O | inactive
47 | CCCC(=O)NC1=C(Cl)C(=O)c2ccccc2C1=O | inactive
48 | COc1ccc(C2C3=C(CCCC3=O)N(CC(=O)O)C3=C2C(=O)CCC3)cc1Br | inactive
49 | COC(=O)C1=C(C)N(Cc2ccccc2)C(NCc2cccc(C(F)(F)F)c2)=N[C@H]1c1cccc(F)c1 | 17.8 µM (active)
50 | COc1ccc(C2CC(c3ccccc3)=NN2c2ccc(Cl)c(C(=O)O)c2)cc1 (configuration not stated) | inactive
51 | O=c1[nH]cc(/N=C/c2cc(Cl)cc(Cl)c2O)c(=O)[nH]1 | inactive
52 | NC(Cc1ccccc1)c1csc(Nc2nncc3ccccc23)n1 (configuration not stated) | inactive
53 | O=C(NCCO)c1ccc2nc(Cc3cccc(Cl)c3)oc2c1 | inactive
54 | O=C(Nc1cccc(S(=O)(=O)N2CCCCC2)c1)c1ccc(OCC2CCCO2)cc1 (configuration not stated) | inactive
55 | COc1cccc2c1cc1c(=O)n(CC(=O)NCCCN3CCN(C)CC3)nc(C)n12 | inactive
56 | CCc1ccc(C2=C(C)C(N3CCC(C(=O)Nc4ccc(F)cc4)CC3)=NS2(=O)=O)cc1 | 39.8 µM (active)
57 | COc1ccc(-n2cc(C(=O)c3cc(Cl)ccc3O)cc(C#N)c2=O)cc1 | inactive
58 | CCN(CC)C(=O)[C@H]1CC(CC(=O)NCc2cccc(C(F)(F)F)c2)C(=O)N2CCc3c([nH]c4ccccc34)[C@]12C (some centres not stated) | 22.4 µM (active)
59 | N=c1c(C(=O)NCC2CCCO2)cc2c(=O)n3ccccc3nc2n1Cc1ccccc1Cl (configuration not stated) | inactive
60 | C/C(CCCO)=N/Nc1ccc([N+](=O)[O-])cc1[N+](=O)[O-] | inactive
61 | Cc1cccc2nc(CSc3nc4nncc-4c(O)n3-c3cccc(Cl)c3)cc(=O)n12 | 35.5 µM (active)
62 | CC(C)(C)NC(=O)C(c1ccncc1)N(C(=O)C1CSC(=O)C1)c1ccccc1 (configuration not stated) | inactive
63 | COc1cc([N+](=O)[O-])cc(/C=C2/SC(=S)N(Cc3ccccc3)C2=O)c1O | 20 µM (active)
64 | CC(C)C1Cc2c(sc3ncnc(NN)c23)CO1 (configuration not stated) | inactive
65 | CCc1cc(S)n2c(nc3ccccc32)c1C#N | inactive
66 | CC(C)c1ccc2c(c1)CCC1C(C)(CN)CCCC21C (configuration not stated) | 39.8 µM (active)

Row | SMILES | Potency
67 | CCCCCc1c(-c2ccc(OC)cc2)ncn1CCc1ccccc1OC | 31.6 µM (active)
68 | COc1ccc(NC(=O)CCC(=O)NCc2ccco2)c([N+](=O)[O-])c1 | inactive
69 | O=C(N=Nc1c(O)n(Cc2ccccc2)c2ccccc12)c1cc2ccccc2cc1O | 39.8 µM (active)
70 | COc1ccccc1-c1nnc(-c2ccc(C)cc2)o1 | inactive
71 | CCCCN(C)CC(O)Cn1cc(/C=C/C(=O)c2ccc(OC)c(OC)c2)c2ccccc21 (configuration not stated) | inactive
72 | Fc1ccc(-c2ncc3ccccn23)cc1 | inactive
73 | O=C(NC1CC1)c1cccc(S(=O)(=O)N2CCOCC2)c1 | inactive
74 | CCc1cccc2cc3c(N)c(C(=O)Nc4ccc(S(=O)(=O)N5CCCC5)cc4)sc3nc12 | inactive
75 | O=C(c1cccc(Cl)c1)N(Cc1ccco1)C1CCS(=O)(=O)C1 (configuration not stated) | inactive
76 | NC(Cc1ccc(F)cc1)c1csc(Nc2nncc3ccccc23)n1 (configuration not stated) | 39.8 µM (active)
77 | Clc1cccc(N/N=C/c2ccc(N3CCOCC3)s2)c1 | 39.8 µM (active)
78 | COCCCn1c(=O)/c(=C\c2ccc(OC(F)F)c(OC)c2)s/c1=C(/C#N)C(N)=O | inactive
79 | Nc1nc(Br)c2ccccc2c1-c1ccccc1 | inactive
80 | Cc1nc(N/C(N)=N/C(=O)NC2CCCCC2)nc2ccccc12 | 20 µM (active)
81 | O=C(Nc1ccc(F)cc1)c1sc2cc(C(F)(F)F)cnc2c1-c1cccs1 | inactive
82 | CCN(Cc1ccc(NC(C)=O)cc1)CC1CCCN(CCc2cccc(F)c2)C1 (configuration not stated) | inactive
83 | CC(=O)Nc1ccc2c3c(cccc13)C(=O)N(c1ccccc1)C2=O | inactive
84 | COc1cccc(NC(=O)N(Cc2cn(C)c3ccccc23)C2CCCCCC2)c1 | 39.8 µM (active)
85 | COC(=O)C1=CN(Cc2ccc(OC)c(OC)c2)C=C(C(=O)OC)C1c1cccc(OC)c1OC | inactive
86 | Cc1cccc2c3nc4ccccc4nc3n(C)c12 | inactive
87 | CC(=O)N(CC(=O)Nc1nn(-c2ccccc2)nc1C(N)=O)Cc1ccccc1 | 39.8 µM (active)
88 | C=CCn1c(SCc2cccc(F)c2)nc2cc(C(=O)N3CCC(C(N)=O)CC3)ccc2c1=O | inactive

Row | SMILES | Potency
89 | c1ccc(COc2ncnc3c2ncn3CCCNCC(c2ccccc2)c2ccccc2)cc1 | 25.1 µM (active)
90 | Clc1ccc(C2=NN(c3ccccc3)C(c3ccco3)C2)cc1 (configuration not stated) | inactive
91 | COCCN(CCOC)Cc1c(O)ccc2c1O/C(=C\c1ccc(C)o1)C2=O | inactive
92 | O=C(CC1Sc2ccccc2NC1=O)OCc1cc(=O)oc2cc(O)ccc12 (configuration not stated) | inactive
93 | S=C(Nc1ccccc1Cl)N1CCCC(c2ccccc2)=N1 | inactive
94 | CCN(CC)CCNC(=O)c1cc(-c2ccc(Br)s2)nc2ccccc12 | 39.8 µM (active)
95 | O=C1c2sccc2-c2cccc3cccc1c23 | inactive
96 | CCOC(=O)C1CCN(Cc2ccc3ccccc3c2)CC1 | inactive
97 | CC(C)(C)OC(=O)N1CCCN(C(=O)Nc2cccc(Cl)c2)CC1 | inactive
98 | CN(C)S(=O)(=O)c1cccc(NC(=O)CSc2cccc3cccnc23)c1 | 39.8 µM (active)
99 | CCn1c(CNC(=O)c2ccc3c(c2)OCO3)nnc1SCC(=O)Nc1ccccc1F | inactive
100 | O=C(NCc1ccc(Cl)c(Cl)c1)C1CCCC1 | inactive
101 | COc1ccc(CCNC(=O)CN(c2ccccc2)S(C)(=O)=O)cc1 | inactive
102 | OC[C@@H]1[C@@H](c2ccc(Cl)cc2)C(c2ccc(F)cc2)=NN1c1ccccc1 | inactive
103 | COc1cc(C(=O)Nc2ccc(Br)cc2C(=O)c2cc(OC)c(OC)c(OC)c2)cc(OC)c1OC | inactive
104 | CC(=O)OC[C@H]1O[C@@H](Oc2cc3ccc(=O)oc3cc2OC(C)=O)[C@H](OC(C)=O)[C@@H](OC(C)=O)[C@@H]1OC(C)=O | inactive
105 | Cc1c(CC(=O)NCCC(C)C)c(=O)oc2cc3c(cc12)CCC(C)(C)O3 | 39.8 µM (active)
106 | C(=Cc1c[nH]c2ccccc12)c1ccc2ccccc2n1 | inactive
107 | COc1ccc(NC(=O)CC2Sc3ncnn3C2=O)cc1 (configuration not stated) | 39.8 µM (active)
